Values joined by “and” are separate entries in the source; they are usually repeats but may differ in a detail not shown here. Equal entries are not always repeated. Structures can show the parent of a compound that is named as a salt.
How the values were obtained:
Test in all cases: cell viability relative to vehicle control; higher = less cytotoxic
Details in all cases: 10 µM
[1] = system: K562
How it was run: (§1)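 Screening covered the Selleck bioactive, kinase and epigenetic probe libraries, less identity-inconsistent compounds, on CRISPR-edited mutant clones and isogenic wild-type clones of four leukaemia lines. Cells, at 2000 per well in 50 µL medium, received a single 10 µM acoustically dispensed dose. After 48 h the supernatant was removed and CellTiter-Glo luminescence was read. Viability was analysed in Genedata Screener as percent of the on-plate vehicle control.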

[2] = system: MARIMO
How it was run: as §1

[3] = system: MOLM14
How it was run: as §1

[4] = system: OCI-AML2
How it was run: as §1

SMILES | cell viability ([1]; SRSF2 genotype: SRSF2 P95H/wt) | cell viability ([1]; SRSF2 genotype: SRSF2 wt/wt) | cell viability ([2]; SRSF2 genotype: SRSF2 P95H/wt) | cell viability ([2]; SRSF2 genotype: SRSF2 wt/wt) | cell viability ([3]; SRSF2 genotype: SRSF2 P95H/wt) | cell viability ([3]; SRSF2 genotype: SRSF2 wt/wt) | cell viability ([4]; SRSF2 genotype: P95H/wt) | cell viability ([4]; SRSF2 genotype: wt/wt)
C=CC(=O)N1CC/C(=C\c2ccc(F)c([N+](=O)[O-])c2)C(=O)/C(=C/c2ccc(F)c([N+](=O)[O-])c2)C1 | 2.41% and 0.35% | 0.44% | 0.25% | 0.39% | 0.29% | 0.29% | 0.26% | 0.35%
O=C(/C=C/C=C/c1ccc2c(c1)OCO2)N1CCCCC1 [Piperine (1-Piperoylpiperidine)] | 105% and 94.8% | 89.7% | 92.7% | 100% | 106% | 100% | 85.6% | 97.3%
O=c1c(-c2ccc(O)cc2)coc2cc(O)cc(O)c12 [Genistein] | 97.4% and 105% | 105% | 92.6% | 87.8% | 79.4% | 88.7% | 81.8% | 87.4%
CC(=O)O[C@@]12CO[C@@H]1C[C@H](O)[C@@]1(C)C(=O)[C@H](O)C3=C(C)[C@@H](OC(=O)[C@H](O)[C@@H](NC(=O)OC(C)(C)C)c4ccccc4)C[C@@](O)([C@@H](OC(=O)c4ccccc4)[C@H]21)C3(C)C [Docetaxel Trihydrate] | 24.8% and 32.4% | 32.7% | 8.87% | 5.68% | 8.57% | 4.2% | 6.94% | 13.5%
O=C1N=C(O)NC1(c1ccccc1)c1ccccc1 [Phenytoin sodium (Dilantin)] | 98% and 104% | 96.8% | 104% | 103% | 97.7% | 102% | 103% | 94%
CSCC[C@H](NC(=O)[C@H](CC(C)C)NC(=O)[C@H](Cc1c[nH]c2ccccc12)NC(=O)[C@H](CCC(N)=O)NC(=O)[C@@H](NC(=O)[C@H](Cc1ccccc1)NC(=O)[C@H](CC(=O)O)NC(=O)[C@H](CCC(N)=O)NC(=O)[C@H](C)NC(=O)[C@H](CCCNC(=N)N)NC(=O)[C@H](CCCNC(=N)N)NC(=O)[C@H](CO)NC(=O)[C@H](CC(=O)O)NC(=O)[C@H](CC(C)C)NC(=O)[C@H](Cc1ccc(O)cc1)NC(=O)[C@H](CCCCN)NC(=O)[C@H](CO)NC(=O)[C@H](Cc1ccc(O)cc1)NC(=O)[C@H](CC(=O)O)NC(=O)[C@H](CO)NC(=O)[C@@H](NC(=O)[C@H](Cc1ccccc1)NC(=O)[C@@H](NC(=O)CNC(=O)[C@H](CCC(N)=O)NC(=O)[C@H](CO)NC(=O)[C@@H](N)Cc1cnc[nH]1)[C@@H](C)O)[C@@H](C)O)C(C)C)C(=O)N[C@@H](CC(N)=O)C(=O)N[C@H](C(=O)O)[C@@H](C)O [Glucagon HCl] | 113% and 109% | 113% | 107% | 104% | 102% | 108% | 103% | 109%
Cc1ccc(S(=O)(=O)Cc2nc(-c3ccc(C(=O)NCc4cccnc4)cc3)oc2C)cc1 | 30% and 20.2% | 26% | 21.2% | 37.2% | 12.1% | 2% | 5.44% | 5.6%
CC1=C(/C=C/C(C)=C/C=C/C(C)=C\C(=O)O)C(C)(C)CCC1 [Isotretinoin] | 91.5% and 95.7% | 87.2% | 69.3% | 76.9% | 65.4% | 81.5% | 15.7% | 41.8%
CC(C)(C#N)c1cc(Cn2cncn2)cc(C(C)(C)C#N)c1 [Anastrozole] | 102% and 109% | 107% | 97.4% | 105% | 103% | 99.1% | 93.5% | 95.3%
CC1(C)CCCC2(C)C1CCC1(C)OC(=O)CC12 (centres undefined) [Sclareolide (Norambreinolide)] | 109% and 97.8% | 99.8% | 95.2% | 98.7% | 101% | 106% | 102% | 89.7%
O=C(/C=C/c1ccc(O)c(O)c1)c1ccc(O)cc1O [Butein] | 62% and 61% | 76.8% | 52.6% | 64.7% | 52.4% | 47.8% | 84.1% | 77.8%
O=C(O)CCCNC(=O)c1cccnc1 [Pikamilone] | 109% and 105% | 119% | 97.1% | 105% | 99.9% | 106% | 114% | 118%
O=c1[nH]c(=O)n([C@H]2C[C@H](O)[C@@H](CO)O2)cc1/C=C/Br [Brivudine] | 97.4% and 92% | 103% | 101% | 102% | 95.6% | 105% | 99.8% | 107%
O=S(=O)(N=Cc1c(O)ccc2ccccc12)c1cccs1 | 100% and 99.8% | 95.2% | 100% | 97.3% | 100% | 99% | 101% | 103%
C=C(C)[C@@H]1CC[C@]2(C(=O)O)CC[C@]3(C)[C@H](CC[C@@H]4[C@@]5(C)CCC(=O)C(C)(C)[C@@H]5CC[C@]43C)[C@@H]12 [Betulonic acid] | 45.2% and 68% | 61.4% | 34.2% | 20.9% | 43.6% | 32.2% | 29.6% | 17.1%
C=CCS[S+]([O-])CC=C (centres undefined) [Allicin] | 92.6% and 104% | 91.8% | 96% | 84.9% | 99.8% | 99.8% | 89.2% | 105%
Cc1c[nH]c(=O)[nH]c1=O [Thymine] | 99.9% and 101% | 96.8% | 101% | 95.1% | 109% | 102% | 106% | 101%
Cc1ncc(-c2ccnc(Nc3ccc(S(C)(=O)=O)cc3)n2)n1C(C)C | 45.1% and 45.5% | 32.4% | 10.9% | 5.22% | 1.23% | 0.38% | 0.94% | 15.2%
CCOC(=O)[C@H](CCc1ccccc1)N[C@@H](C)C(=O)N(CC(=O)O)C1Cc2ccccc2C1 [Delapril Hydrochloride] | 100% and 97.5% | 95.8% | 91% | 100% | 86.3% | 90.7% | 94% | 91.6%

SMILES | cell viability ([1]; SRSF2 genotype: SRSF2 P95H/wt) | cell viability ([1]; SRSF2 genotype: SRSF2 wt/wt) | cell viability ([2]; SRSF2 genotype: SRSF2 P95H/wt) | cell viability ([2]; SRSF2 genotype: SRSF2 wt/wt) | cell viability ([3]; SRSF2 genotype: SRSF2 P95H/wt) | cell viability ([3]; SRSF2 genotype: SRSF2 wt/wt) | cell viability ([4]; SRSF2 genotype: P95H/wt) | cell viability ([4]; SRSF2 genotype: wt/wt)
CCc1cc2c(cc1N1CCC(N3CCOCC3)CC1)C(C)(C)c1[nH]c3cc(C#N)ccc3c1C2=O | 91.7% and 98.6% | 105% | 63.9% | 86.3% | 66.7% | 80.5% | 71.7% | 52.2%
CC(C)NCC(O)COc1cccc2ccccc12 (centres undefined) [Propranolol HCl] | 94% and 88.3% | 97.6% | 86.2% | 92.9% | 94.2% | 98.2% | 84.7% | 97%
COc1ccc(-c2ccc3c(N4CCOCC4)nc(N4C[C@@H](C)O[C@@H](C)C4)nc3n2)cc1CO | 45.8% and 54.8% | 46.6% | 60.9% | 50.6% | 37% | 29.8% | 33.4% | 34.5%
C[C@]12CC[C@@H]3c4ccc(O)cc4CC[C@H]3[C@@H]1CCC2=O [Estrone] | 100% and 92.7% | 103% | 94.5% | 96.6% | 101% | 99.1% | 101% | 113%
COc1ccc(NC(=O)c2ccc(C(=N)N(C)C)cc2)c(C(=O)Nc2ccc(Cl)cn2)c1 [Betrixaban maleate] | 96.1% and 95.9% | 89.5% | 86.5% | 89.9% | 99.9% | 102% | 81.3% | 76.5%
O=C(NNc1nc2cc(F)ccc2n2cccc12)c1cnccn1 | 24.8% and 29.5% | 12.5% | 12.6% | 15.3% | 4.38% | 1.25% | 12.4% | 10.5%
CCOC(=O)C=Cc1ccc(OC)cc1 [Ethyl 4-Methoxycinnamate] | 86% and 83.2% | 80% | 81.3% | 88.4% | 83.9% | 84.5% | 84.6% | 83.5%
O=C(O)c1ccc(NC(=O)[C@H](Cc2ccc(O)cc2)NC(=O)c2ccccc2)cc1 [bentiromide] | 103% and 106% | 106% | 112% | 111% | 95.6% | 104% | 110% | 96.2%
Cc1ncc(CO)c(CO)c1O [Metadoxine] | 99.4% and 100% | 104% | 98.1% | 103% | 101% | 103% | 101% | 114%
CCOC(=O)N1CCC(CN(Cc2ccc(Cl)cc2)Cc2ccc([N+](=O)[O-])s2)C1 (centres undefined) [Stenabolic (SR9009)] | 56% and 70.8% | 63.4% | 33.5% | 25.5% | 45.6% | 41.9% | 39.1% | 41.4%
CN1CCC(CNc2ccc3ncc(-c4cccc(OC(F)(F)F)c4)n3n2)CC1 [SGI-1776 free base] | 1.35% and 1.49% | 2.08% | 0.84% | 2.75% | 0.45% | 0.48% | 0.42% | 0.66%
CC(C)(Sc1cc(C(C)(C)C)c(O)c(C(C)(C)C)c1)Sc1cc(C(C)(C)C)c(O)c(C(C)(C)C)c1 [Probucol] | 98.5% and 99.2% | 102% | 99.7% | 105% | 102% | 105% | 105% | 103%
CC(=NNC(=S)N1CCC1)c1ccccn1 | 20.3% and 23% | 23.7% | 7.26% | 11.4% | 1.22% | 0.64% | 11% | 9.98%
COC(=O)N(C)c1c(N)nc(-c2nn(Cc3ccccc3F)c3ncccc23)nc1N [Riociguat (BAY 63-2521)] | 89.6% and 89.1% | 82.6% | 85% | 99% | 90.2% | 94% | 96.3% | 108%
CC(C)CCN1c2nc(Nc3cc(F)c(O)c(F)c3)ncc2N(C)C(=O)C1C (centres undefined) | 49.8% and 63.1% | 64.1% | 33.9% | 35.3% | 11.4% | 4.4% | 16.2% | 20.7%
c1ccc(-c2[nH]ncc2-c2ccnc3ccccc23)nc1 | 105% and 109% | 105% | 107% | 106% | 109% | 104% | 112% | 105%
CC/C(=C(\c1ccc(O)cc1)c1ccc(OCCNC)cc1)c1ccccc1 [Endoxifen HCl] | 21% and 29.8% | 24.5% | 66% | 59.9% | 23.2% | 29.7% | 17% | 38.1%
C/C=C(/C)C(=O)O[C@H]1Cc2cc3ccc(=O)oc3cc2OC1(C)C [Decursinol angelate] | 83.2% and 91.7% | 81.8% | 75% | 82.4% | 83.1% | 89.4% | 71.1% | 77.8%
C[C@@H](c1ncncc1F)[C@](O)(Cn1cncn1)c1ccc(F)cc1F [Voriconazole] | 102% and 99.5% | 99% | 107% | 106% | 99.5% | 101% | 104% | 108%

From the supplement of paper PMC10981050
